Assay results taken from PubChem BioAssay (Tox21).
Values joined by “and” are separate entries in the source; they are usually repeats but may differ in a detail not shown here. Equal entries are not always repeated. Inconclusive results are not listed. Values without a mark were called inactive. Active and inactive are the calls of the source. Calls come from the whole dose curve; as a rule, active = well fitted curve in the direction sought with a large enough effect in the repeat runs; inconclusive = weak or mixed curves; inactive = no such curve, though single readings can be large; an effect the other way counts as inactive or inconclusive.
% is set by controls: 0 for no effect and ±100 for the full control effect.

Test system: not listed separately
Experiment: qHTS assay to identify small molecule antagonists of the estrogen related receptor (ERR) signaling pathway - cell viability counter screen (AID 1224818);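 note: viability measured after 17.5 h of compound exposure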
Details: ERR reporter cell line viability counter screen; series mostly up to 92.2 µM; viability change, negative = cytotoxic: at the top concentration
Procedure, shortened: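 In the same ERR cell assay, compound-treated wells (17.5 h, 37 C) were multiplexed with a fluorogenic viability reagent, CellTiter-Fluor, read after 30 min to flag cytotoxic substances.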
For `O=[N+]([O-])c1c2ccccc2cc2ccccc12`, the “viability change, negative = cytotoxic” value was -14.7%.
For `C[C@@H]1O[C@@H](O[C@H]2C[C@@H](O)[C@]3(CO)[C@H]4[C@H](O)C[C@]5(C)[C@@H](C6=CC(=O)OC6)CC[C@]5(O)[C@@H]4CC[C@]3(O)C2)[C@H](O)[C@H](O)[C@H]1O`, the “viability change, negative = cytotoxic” value was -23.1% [at 46.1 µM].
With `O=C1NCN(c2ccccc2)C12CCN(CC1COc3ccccc3O1)CC2` (stereo not drawn) the “viability change, negative = cytotoxic” value was -13.8% [at 46.1 µM].
With `O=C(O)COc1nc(Cl)c(Cl)cc1Cl` the “viability change, negative = cytotoxic” value was 3.69%.

Test system: not listed separately
Experiment: qHTS assay to identify small molecule antagonists of the estrogen related receptor signaling pathway with the pleiotropic PPARgamma coactivator (PGC) cell viability counter screen (AID 1224822; note: potency is the fitted concentration of half-maximal effect)
Details: ERR/PGC reporter cell line viability counter screen; series mostly up to 92.2 µM; viability change, negative = cytotoxic: at the top concentration
Procedure, shortened: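 Compounds in DMSO, with positive and negative controls, were applied to PGC/ERR cells (2,000/well) and left 17.5 h at 37 C before CellTiter-Fluor detection.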
In the case of `O=[N+]([O-])c1c2ccccc2cc2ccccc12`, the “viability change, negative = cytotoxic” value is reported as -7.02%.
In the case of `O=c1[nH]c2ccccc2n1CCCN1CCC(n2c(=O)[nH]c3cc(Cl)ccc32)CC1`, the Potency is reported as 23.7 µM (active).
In the case of `O=C(O)COc1nc(Cl)c(Cl)cc1Cl`, the “viability change, negative = cytotoxic” value is reported as 5.86%.

Test system: not listed separately
Experiment: qHTS assay to identify small molecule antagonists of the estrogen related receptor (ERR) signaling pathway from Tox21 library - cell viability counter screen (AID 1224834); note: nearly all actives have a fitted effect of over 30% in size; note: potency is the fitted concentration of half-maximal effect
Details: ERR reporter cells viability, CellTiter-Fluor, 17.5 h; series mostly up to 92.4 µM; viability change, negative = cytotoxic: at the top concentration
Procedure, shortened: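 CellTiter-Fluor fluorescence measured; ERR cells; 17.5 h compound incubation at 37 C; 30 min reagent step.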
In the case of `CCOCn1c(-c2ccc(Cl)cc2)c(C#N)c(Br)c1C(F)(F)F`, the Potency is reported as 4.86 µM (active).
With `N#CNC#N` the “viability change, negative = cytotoxic” value was 3.01%.
In the case of `CCCCCCCCCCCCCN1CC(C)OC(C)C1` (stereo not drawn), the “viability change, negative = cytotoxic” value is reported as -1.34%.
With `C[C@H]1CC[C@@H]2[C@@H](C)[C@H]3[C@H](C[C@H]4[C@@H]5CC=C6CC(O[C@@H]7O[C@H](CO)[C@H](O)[C@H](O[C@@H]8O[C@H](CO)[C@@H](O)[C@H](O)[C@H]8O)[C@H]7O[C@H]7O[C@@H](C)[C@H](O)[C@@H](O)[C@H]7O)CC[C@]6(C)[C@H]5CC[C@]34C)N2C1` (stereo partly drawn) the Potency was 22.4 µM (active).
For `Clc1ccc(CCC(Cn2ccnc2)Sc2c(Cl)cccc2Cl)cc1` (stereo not drawn), the Potency was 29.8 µM (active).
For `Nc1ccccc1C(=O)Oc1ccc2ccccc2c1`, the “viability change, negative = cytotoxic” value was -7.67%.
For `BrC(Br)Br`, the “viability change, negative = cytotoxic” value was 3.63%.
For `CC(C)[C@H](C(=O)OC(C#N)c1cccc(Oc2ccccc2)c1)c1ccc(OC(F)F)cc1` (stereo partly drawn), the “viability change, negative = cytotoxic” value was -6.58%.
In the case of `C[C@@H]1O[C@@H](O[C@H]2C[C@@H](O)[C@]3(CO)[C@H]4[C@H](O)C[C@]5(C)[C@@H](C6=CC(=O)OC6)CC[C@]5(O)[C@@H]4CC[C@]3(O)C2)[C@H](O)[C@H](O)[C@H]1O`, the Potency is reported as 91.9 nM (active) and 84.1 nM (active).
For `CC(C)(C)OO`, the “viability change, negative = cytotoxic” value was -0.393%.
In the case of `ClC(Cl)=C(c1ccc(Cl)cc1)c1ccc(Cl)cc1`, the Potency is reported as “inactive”.
For `CC(=O)Nc1ccc2c(c1)Cc1ccccc1-2`, the “viability change, negative = cytotoxic” value was -4.53%.
With `ClC1=C(Cl)C2(Cl)C3C(Cl)C=CC3C1(Cl)C2(Cl)Cl` (stereo not drawn) the Potency was 68.6 µM (active).
With `CC(C)CCCCCOC(=O)c1ccccc1C(=O)OCCCCCC(C)C` the “viability change, negative = cytotoxic” value was 1.7%.
With `c1ccc2c(c1)[nH]c1cnccc12` the “viability change, negative = cytotoxic” value was 2.07%.
In the case of `O=c1[nH]c2ccccc2n1CCCN1CCC(n2c(=O)[nH]c3cc(Cl)ccc32)CC1`, the Potency is reported as 29.8 µM (active).
With `Cc1ccc(OP(=O)(Oc2ccccc2)Oc2ccccc2)cc1` the “viability change, negative = cytotoxic” value was -12%.
For `Cc1c(Cl)c(=O)oc2cc(OP(=O)(OCCCl)OCCCl)ccc12`, the “viability change, negative = cytotoxic” value was 0.197% [at 42.5 µM].
In the case of `CCCN(CC)CC1COC2(CCC(C(C)(C)C)CC2)O1` (stereo not drawn), the “viability change, negative = cytotoxic” value is reported as 6.12%.
With `FC(F)(F)c1cccc(C2=CCN(CCc3ccc4ccccc4c3)CC2)c1` the “viability change, negative = cytotoxic” value was 2.64% [at 42.5 µM].
In the case of `CCOC(=O)C1(c2ccccc2)CCN(CCC(C#N)(c2ccccc2)c2ccccc2)CC1`, the “viability change, negative = cytotoxic” value is reported as -2.07% [at 42.5 µM].
In the case of `N#CCCSCCC#N`, the “viability change, negative = cytotoxic” value is reported as 3.16%.
In the case of `OC(c1ccc(Cl)cc1)(c1ccc(Cl)cc1)C(Cl)(Cl)Cl`, the “viability change, negative = cytotoxic” value is reported as -1.74%.
With `NNC(=O)c1ccccc1` the “viability change, negative = cytotoxic” value was -5.67%.
With `C[C@]12CC[C@H]3[C@@H](CCC4=CC(=O)CC[C@@]43C)[C@@H]1CC[C@@H]2O` the “viability change, negative = cytotoxic” value was -11.4%.
With `CCCN(CCC)CCc1c[nH]c2ccccc12` the “viability change, negative = cytotoxic” value was -3.23%.
With `CCOC(=O)OC1=C(c2cc(C)ccc2C)C(=O)NC12CCC(OC)CC2` (stereo not drawn) the “viability change, negative = cytotoxic” value was -7.53%.
For `Fc1cccc(Cl)c1CCl`, the “viability change, negative = cytotoxic” value was -5.47%.
In the case of `CCN`, the “viability change, negative = cytotoxic” value is reported as 1.58%.
In the case of `CC(C)OS(C)(=O)=O`, the “viability change, negative = cytotoxic” value is reported as -0.399%.
For `Clc1ccc(-c2ccc(Cl)c(Cl)c2Cl)c(Cl)c1Cl`, the “viability change, negative = cytotoxic” value was -1.79%.
In the case of `O=C(Nc1ccc2[nH]ccc2c1)c1cc2cc(F)ccc2n1Cc1cccc(F)c1`, the Potency is reported as 61.1 µM (active).
For `COc1ccc(OC)c(CC(C)N)c1` (stereo not drawn), the “viability change, negative = cytotoxic” value was 5.12%.
For `O=C(O)COc1nc(Cl)c(Cl)cc1Cl`, the “viability change, negative = cytotoxic” value was 1.91%.
For `FC(Cl)(Cl)Cl`, the “viability change, negative = cytotoxic” value was 0.57%.

Target: Luciferin 4-monooxygenase (Photinus pyralis) (UniProt P08659)
Sequence (P08659 whole entry, looked up): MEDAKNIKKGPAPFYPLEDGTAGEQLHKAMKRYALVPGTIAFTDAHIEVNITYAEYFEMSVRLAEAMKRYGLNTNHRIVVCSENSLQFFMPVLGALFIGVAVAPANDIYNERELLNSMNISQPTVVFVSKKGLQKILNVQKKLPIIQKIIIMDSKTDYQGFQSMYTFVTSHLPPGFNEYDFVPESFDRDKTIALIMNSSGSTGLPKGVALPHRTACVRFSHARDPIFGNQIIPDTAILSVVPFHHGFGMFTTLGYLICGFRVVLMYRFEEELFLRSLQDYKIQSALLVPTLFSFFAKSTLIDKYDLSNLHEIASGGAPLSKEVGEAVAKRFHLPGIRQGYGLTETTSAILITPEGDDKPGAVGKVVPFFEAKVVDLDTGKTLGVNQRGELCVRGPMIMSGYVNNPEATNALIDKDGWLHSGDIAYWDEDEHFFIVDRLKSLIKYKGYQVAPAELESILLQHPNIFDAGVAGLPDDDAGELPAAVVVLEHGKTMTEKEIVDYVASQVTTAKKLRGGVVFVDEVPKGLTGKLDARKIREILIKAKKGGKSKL
Experiment: qHTS assay to identify small molecule inhibitors of firefly luciferase (AID 1224835); note: nearly all actives have a fitted effect of over 25% in size; note: potency is the fitted concentration of half-maximal effect
Details: purified P. pyralis luciferase, luminescence inhibition; series mostly up to 115 µM; activity change, negative = inhibition: at the top concentration
Procedure, shortened: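 Biochemical qHTS: compounds run as interplate titrations against purified firefly enzyme, with D-luciferin and ATP each at its KM concentration. Light output recorded by CCD imaging.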
With `CCOCn1c(-c2ccc(Cl)cc2)c(C#N)c(Br)c1C(F)(F)F` the “activity change, negative = inhibition” value was 7.21%.
In the case of `N#CNC#N`, the “activity change, negative = inhibition” value is reported as 2.98%.
With `CCCCCCCCCCCCCN1CC(C)OC(C)C1` (stereo not drawn) the “activity change, negative = inhibition” value was 2.8%.
For `C[C@H]1CC[C@@H]2[C@@H](C)[C@H]3[C@H](C[C@H]4[C@@H]5CC=C6CC(O[C@@H]7O[C@H](CO)[C@H](O)[C@H](O[C@@H]8O[C@H](CO)[C@@H](O)[C@H](O)[C@H]8O)[C@H]7O[C@H]7O[C@@H](C)[C@H](O)[C@@H](O)[C@H]7O)CC[C@]6(C)[C@H]5CC[C@]34C)N2C1` (stereo partly drawn), the “activity change, negative = inhibition” value was 1.25%.
For `Clc1ccc(CCC(Cn2ccnc2)Sc2c(Cl)cccc2Cl)cc1` (stereo not drawn), the “activity change, negative = inhibition” value was 6.61% [at 52.9 µM].
For `O=[N+]([O-])c1c2ccccc2cc2ccccc12`, the Potency was 31.3 µM (active).
With `Nc1ccccc1C(=O)Oc1ccc2ccccc2c1` the Potency was 1.78 µM (active).
For `BrC(Br)Br`, the “activity change, negative = inhibition” value was 0.922%.
With `CC(C)[C@H](C(=O)OC(C#N)c1cccc(Oc2ccccc2)c1)c1ccc(OC(F)F)cc1` (stereo partly drawn) the “activity change, negative = inhibition” value was -1.77%.
In the case of `C[C@@H]1O[C@@H](O[C@H]2C[C@@H](O)[C@]3(CO)[C@H]4[C@H](O)C[C@]5(C)[C@@H](C6=CC(=O)OC6)CC[C@]5(O)[C@@H]4CC[C@]3(O)C2)[C@H](O)[C@H](O)[C@H]1O`, the Potency is reported as “inactive”.
In the case of `CC(C)(C)OO`, the “activity change, negative = inhibition” value is reported as -0.386%.
With `O=C1NCN(c2ccccc2)C12CCN(CC1COc3ccccc3O1)CC2` (stereo not drawn) the “activity change, negative = inhibition” value was -0.989% [at 52.9 µM].
With `ClC(Cl)=C(c1ccc(Cl)cc1)c1ccc(Cl)cc1` the Potency was “inactive”.
For `CC(=O)Nc1ccc2c(c1)Cc1ccccc1-2`, the Potency was 28.7 µM (active).
For `ClC1=C(Cl)C2(Cl)C3C(Cl)C=CC3C1(Cl)C2(Cl)Cl` (stereo not drawn), the Potency was “inactive”.
In the case of `CC(C)CCCCCOC(=O)c1ccccc1C(=O)OCCCCCC(C)C`, the “activity change, negative = inhibition” value is reported as 0.586%.
For `c1ccc2c(c1)[nH]c1cnccc12`, the “activity change, negative = inhibition” value was -10.9%.
With `Cc1ccc(OP(=O)(Oc2ccccc2)Oc2ccccc2)cc1` the “activity change, negative = inhibition” value was -2.78%.
With `Cc1c(Cl)c(=O)oc2cc(OP(=O)(OCCCl)OCCCl)ccc12` the “activity change, negative = inhibition” value was -2.92% [at 52.9 µM].
For `CCCN(CC)CC1COC2(CCC(C(C)(C)C)CC2)O1` (stereo not drawn), the “activity change, negative = inhibition” value was -1.92%.
With `FC(F)(F)c1cccc(C2=CCN(CCc3ccc4ccccc4c3)CC2)c1` the “activity change, negative = inhibition” value was -0.36% [at 52.9 µM].
In the case of `CCOC(=O)C1(c2ccccc2)CCN(CCC(C#N)(c2ccccc2)c2ccccc2)CC1`, the “activity change, negative = inhibition” value is reported as -4.36% [at 52.9 µM].
For `N#CCCSCCC#N`, the “activity change, negative = inhibition” value was 5.28%.
In the case of `OC(c1ccc(Cl)cc1)(c1ccc(Cl)cc1)C(Cl)(Cl)Cl`, the “activity change, negative = inhibition” value is reported as -4.07%.
For `NNC(=O)c1ccccc1`, the “activity change, negative = inhibition” value was -8.99%.
For `C[C@]12CC[C@H]3[C@@H](CCC4=CC(=O)CC[C@@]43C)[C@@H]1CC[C@@H]2O`, the “activity change, negative = inhibition” value was -0.81%.
With `CCCN(CCC)CCc1c[nH]c2ccccc12` the “activity change, negative = inhibition” value was -0.748%.
For `CCOC(=O)OC1=C(c2cc(C)ccc2C)C(=O)NC12CCC(OC)CC2` (stereo not drawn), the “activity change, negative = inhibition” value was -1.73%.
For `Fc1cccc(Cl)c1CCl`, the “activity change, negative = inhibition” value was -1.37%.
In the case of `CCN`, the “activity change, negative = inhibition” value is reported as 3.13%.
In the case of `CC(C)OS(C)(=O)=O`, the “activity change, negative = inhibition” value is reported as 0.35%.
With `Clc1ccc(-c2ccc(Cl)c(Cl)c2Cl)c(Cl)c1Cl` the “activity change, negative = inhibition” value was 0.768%.
For `O=C(Nc1ccc2[nH]ccc2c1)c1cc2cc(F)ccc2n1Cc1cccc(F)c1`, the “activity change, negative = inhibition” value was -3.84%.
With `COc1ccc(OC)c(CC(C)N)c1` (stereo not drawn) the “activity change, negative = inhibition” value was -1.62%.
For `O=C(O)COc1nc(Cl)c(Cl)cc1Cl`, the “activity change, negative = inhibition” value was 0.837%.
In the case of `FC(Cl)(Cl)Cl`, the “activity change, negative = inhibition” value is reported as -1.4%.
